# Assay results as given in ChEMBL document CHEMBL3988442, “University of Dundee, Small-Polar-MMV Screening Library” (2021).
# The campaign covered roughly 69,000 compounds. About 1,000 (1.4%) showed an effect of 50% or more. The sample holds strong results, similar compounds and a random draw of the others, so the mix is not that of the screen.
# System: Leishmania donovani
# Test: Leishmania intramacrophage assay
# Type: functional, organism-based
# Set-up: scale not given: in the data most compounds retested in dose-response had high values
smiles,measurement,setting,value
Cc1ccc(C(=O)NC(CN2CCCC2=O)c2ccccc2)c(=O)[nH]1 (stereo not drawn),Percent Effect,"30 µM, 30.03 µM",-14.78%
Cc1ccc(C(=O)NC(C)CN2CCCC2=O)c(=O)[nH]1 (stereo not drawn),Percent Effect,"30 µM, 30.03 µM",6.193%
Cc1ccc(C(=O)NCC(C)CN2CCCC2=O)c(=O)[nH]1 (stereo not drawn),Percent Effect,"30.3 µM, […]",59.27%
Nc1nc(N)c2c(n1)OC1(CCCN(Cc3nccs3)CC1)C2 (stereo not drawn),Percent Effect,"30.3 µM, […]",27.22%
Cc1nonc1CN(C)c1nc(-c2ccco2)nc2c1CCN(C)CC2,Percent Effect,"30.3 µM, […]",55.96%
Cc1noc(CN(C)c2nc(-c3ccco3)nc3c2CCN(C)CC3)n1,Percent Effect,"30.3 µM, […]",-34.19%
Cc1cc(CN(C)c2nc(-c3ccco3)nc3c2CCN(C)CC3)on1,Percent Effect,"30.3 µM, […]",-83.89%
Cc1cccc(CN2C(=O)CO[C@@H]3CN(Cc4cnn(C)c4)C[C@H]32)c1.O=C(O)C(F)(F)F.O=C(O)C(F)(F)F,Percent Effect,"30.3 µM, […]",15.94%
CC(C)(C)CNC(=O)c1ccc(C(=O)O)cc1,Percent Effect,"30.3 µM, […]",40.51%
CC(C)(C)CNC(=O)c1ccc(C(=O)O)cn1,Percent Effect,"30.3 µM, […]",-11.9%
CC(C)(C)CNC(=O)c1ccc(C(=O)O)nc1,Percent Effect,"30.3 µM, […]",60.75%
Cc1ccc(-c2ncc(CN3CCOC(c4ccco4)C3)s2)o1 (stereo not drawn),Percent Effect,"30.3 µM, […]",-6.468%
COC(=O)CCCN(C)C(c1cccnc1)c1ccc(F)cc1F (stereo not drawn),Percent Effect,"30.3 µM, […]",21.57%
CC(C)N1CC(c2ncc(-c3ccc4c(c3)OCCO4)[nH]2)CC1=O (stereo not drawn),Percent Effect,"30.3 µM, […]",26.45%
Cc1ccc(CCN[C@@H]2c3ccccc3C3(CCNCC3)[C@H]2O)s1,Percent Effect,"30.3 µM, […]",84.2%
COc1ccccc1CCN[C@@H]1c2ccccc2C2(CCNCC2)[C@H]1O,Percent Effect,"30.3 µM, […]",35.47%
O[C@H]1[C@H](NCCc2ccccn2)c2ccccc2C12CCNCC2,Percent Effect,"30.3 µM, […]",-16.64%
CNC(=O)[C@@H]1C[C@H]2CN(Cc3csc(C)n3)C[C@H]2N1C(C)C.O=C(O)C(F)(F)F.O=C(O)C(F)(F)F,Percent Effect,"30.3 µM, […]",29.27%
CC(C)N1Cc2cccc(NCC(=O)N(C)C)c2C1,Percent Effect,"30.3 µM, […]",62.8%
CC(C)C(C)N1Cc2cccc(NCC(=O)N(C)C)c2C1 (stereo not drawn),Percent Effect,"30.3 µM, […]",29.96%
CC(C)N1Cc2cccc(NCC(=O)N(C)C3CCCCC3)c2C1,Percent Effect,"30.3 µM, […]",17.74%
Cc1cc(NC(=O)NCC2COc3ccccc3C2)no1 (stereo not drawn),Percent Effect,30 µM,-28.91%
CN(C)C(=O)CO[C@@H]1CN(Cc2ccccc2F)[C@@H]2CCCO[C@@H]21.O=C(O)C(F)(F)F,Percent Effect,"30.3 µM, […]",10.19%
COc1ccc(CN2CCO[C@H]3[C@H](OCc4ccncc4)CC[C@@H]32)cc1.O=C(O)C(F)(F)F.O=C(O)C(F)(F)F,Percent Effect,"30.3 µM, […]",60.6%
Fc1ccccc1CN1C[C@H](OCC2CCOCC2)[C@H]2OCCC[C@H]21.O=C(O)C(F)(F)F,Percent Effect,"30.3 µM, […]",-19.24%
Fc1ccc(CN2CCO[C@H]3[C@H](OCc4ccncc4)CC[C@@H]32)cc1.O=C(O)C(F)(F)F.O=C(O)C(F)(F)F,Percent Effect,"30.3 µM, […]",43.4%
Fc1ccccc1CN1C[C@@H](OCc2ccncc2)[C@H]2OCCC[C@H]21.O=C(O)C(F)(F)F.O=C(O)C(F)(F)F,Percent Effect,"30 µM, 30.03 µM",54.27%
Cc1cccc(CN2CCO[C@H]3[C@@H](OCc4ccncc4)CC[C@@H]32)n1.O=C(O)C(F)(F)F.O=C(O)C(F)(F)F.O=C(O)C(F)(F)F,Percent Effect,"30.3 µM, […]",12.49%
Cn1cc(S(=O)(=O)N(Cc2ccc(F)cc2F)C2CC2)cc1C(N)=O,Percent Effect,"30.3 µM, […]",34.27%
CNS(=O)(=O)CC1CCCN1C(=O)c1ccc(C)c(C)c1 (stereo not drawn),Percent Effect,"30.3 µM, […]",-9.061%
O=c1cc(-c2ccccc2)nc2n1CCCCC2,Percent Effect,"30.3 µM, […]",-39.42%
COCC(=O)NCc1cc2n(n1)CCCN(CCCC1CCCC1)C2,Percent Effect,"30.3 µM, […]",20.98%
COCC(=O)N1CCC2(CCN(c3cnn(C)c3)C2=O)C1 (stereo not drawn),Percent Effect,"30.3 µM, […]",13.44%
O=C([C@@H]1C[C@@H]2CCN(C3CCOCC3)C[C@@H]2O1)N1CCOCC1,Percent Effect,"30.3 µM, […]",9.764%
Cc1nn(C)cc1CN(C)C(=O)c1cnccn1,Percent Effect,"30.3 µM, […]",-25.04%
CCC(=O)NCCNC(=O)c1nn(C)c(C)c1Cl,Percent Effect,"30.3 µM, […]",-0.8741%
CCN1CCN(C[C@@H]2CN(c3ncc(Cl)cc3Cl)C[C@@H]2CO)CC1,Percent Effect,"30.3 µM, […]",62.72%
CCN1CCN(C[C@@H]2CN(c3ncccc3Cl)C[C@@H]2CO)CC1,Percent Effect,"30.3 µM, […]",25.54%
CCN1CCN(C[C@@H]2CN(c3ncc(Cl)cc3F)C[C@@H]2CO)CC1,Percent Effect,"30.3 µM, […]",46.16%
O=C(NCCc1nccs1)[C@H](c1ccccc1)n1cnnn1,Percent Effect,"30.3 µM, […]",10.58%
CC(C)OCC(=O)N1CCC(c2ncncc2-c2ccnc(N)c2)C1 (stereo not drawn),Percent Effect,"30.3 µM, […]",-5.314%
CN1CCC(c2n[nH]cc2-c2ccnc(N)c2)C1 (stereo not drawn),Percent Effect,"30.3 µM, […]",52.81%
CC(C)Nc1cc(-c2c[nH]nc2C2CCN(C(=O)C3CCC3)C2)ccn1 (stereo not drawn),Percent Effect,"30.3 µM, […]",63.06%
CC(C)CNc1cc(-c2c[nH]nc2C2CCN(C(=O)C3CC3)C2)ccn1 (stereo not drawn),Percent Effect,"30.3 µM, […]",60.8%
Nc1cc(-c2c[nH]nc2C2CCCCN2C(=O)C2CCCC2)ccn1 (stereo not drawn),Percent Effect,"30.3 µM, […]",12.99%
CC(C)Nc1cc(-c2c[nH]nc2C2CCN(C(=O)C3CC3)C2)ccn1 (stereo not drawn),Percent Effect,"30.3 µM, […]",49.22%
Nc1cc(-c2c[nH]nc2C2CCN(C(=O)C3CCCC3)C2)ccn1 (stereo not drawn),Percent Effect,"30.3 µM, […]",42.83%
Cc1c[nH]nc1C1CCN(C(=O)C2CCOCC2)C1 (stereo not drawn),Percent Effect,"30.3 µM, […]",-3.336%
CC(C)N1CCC(c2n[nH]cc2-c2ccnc(N)c2)C1 (stereo not drawn),Percent Effect,"30.3 µM, […]",28.17%
Cc1c[nH]nc1C1CCN(C(=O)C2CCCC2)C1 (stereo not drawn),Percent Effect,"30.3 µM, […]",-28.74%
CC(=O)N1CCC(c2n[nH]cc2-c2ccnc(N)c2)C1 (stereo not drawn),Percent Effect,"30.3 µM, […]",29.98%
CCCNc1cc(-c2c[nH]nc2C2CCN(C(=O)C3CCC3)C2)ccn1 (stereo not drawn),Percent Effect,"30.3 µM, […]",53.3%
COCCNC(=O)[C@H]1CN(Cc2cccs2)C[C@H]2OCC[C@@H]12.O=C(O)C(F)(F)F,Percent Effect,"30.3 µM, […]",-23.24%
Cn1cc(-c2cc(C(F)(F)F)nn2CCC#N)cn1,Percent Effect,"30.3 µM, […]",-0.6212%
CCCn1nccc1-c1nccnc1CC1CCN(C(C)=O)CC1,Percent Effect,"30.3 µM, […]",-24.99%
NCCn1nc(C2CCN(C(=O)CC3CCCCC3)C2)c2nccnc21 (stereo not drawn),Percent Effect,"30 µM, 30.03 µM",-5.021%
Nc1ccc(C(=O)N2C[C@@H]3CC[C@H](C2)N(Cc2ccccc2)C3)cn1,Percent Effect,"30.3 µM, […]",19.02%
COC1COC2(CCN(CC3CC3)CC2)C1.O=C(O)C(F)(F)F (stereo not drawn),Percent Effect,"30.3 µM, […]",18.41%
